Assay results reported in PubChem BioAssay AID686970 (National Center for Advancing Translational Sciences (NCATS), 2013).
The campaign covered roughly 360,000 compounds. About 6,000 (1.7%) were called active. Inconclusive results (about 8%) are left out. The sample holds actives, similar compounds and a random draw of the others, so the mix is not that of the screen. A number with no mark means an inactive call. Calls follow the shape of the dose curve; as a rule, active = well fitted cell-killing curve with a large enough effect; inconclusive = small, poorly fitted or top-dose-only effect, or effect the other way; inactive = flat fitted curve, though single readings scatter.

assay: qHTS for induction of synthetic lethality in tumor cells producing 2HG: qHTS for the HT-1080-NT fibrosarcoma cell line; details: HT-1080-NT fibrosarcoma viability, CellTiter-Glo ATP luminescence, 48 h; series mostly up to 46.1 µM; activity, negative = less viability: at the top concentration;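 also: NT is the 2HG producing partner of a matched IDH1 knockdown line; nearly all actives have a fitted effect of over 55% in size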;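 as to activity, negative = less viability: 0% = DMSO-treated cells and -100% = media-only wells without cells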
How it was run: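 Viability by CellTiter-Glo luminescence after 48 h compound exposure at 37C of HT-1080-NT cells (750/well, RPMI, 5% FBS). % activity scaled between DMSO wells and medium-only wells, then curve-fitted and categorized by curve class.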
Potency is read from the fitted curve at half-maximal effect.

SMILES	activity, negative = less viability	Potency
CCCCn1nnnc1C(c1cc2ccccc2o1)N(C)Cc1ccc(Cl)c(Cl)c1 (centres undefined)	-0.969%	
O=C1NC(c2cccc(Cl)c2)Nc2ccccc21 (centres undefined)		11.6 µM (active)
COc1ccc2sc(-c3ccc(N(C)C)cc3)c(-c3ccc4cc[nH]c4c3)c2c1	-7.14%	
CCOC(=O)[C@]12CCC=C1N(CCC1=CCCCC1)C(=O)[C@H](CC(=O)NCc1ccc(C)o1)C2	9.86%	
CCOC(=O)[C@]12CCCC=C1N(CCC1=CCCCC1)C(=O)[C@H](CC(=O)NCCCOC)C2	-1.32%	
CC1(C)OC(=O)C2=C(C[C@@H](C3CC3)O[C@H]2CCc2cccc(Cl)c2)O1	-21.7%	
CCc1ccc(CNC(=O)C2CCN(c3nnc(C)c4c(C)n(-c5ccc(C)cc5)nc34)CC2)cc1		13 µM (active)
CCCCCc1c(-c2ccc(OC)c(OC)c2)ncn1CCc1ccccc1OC		20.6 µM (active)
COc1cccc(CN(C)CC(=O)Nc2ccccc2C(=O)Nc2ccccc2)c1	-2.36%	
CC1=NN(c2ccc(Cl)c(C(=O)O)c2)C(=O)/C1=C/c1ccc(-c2ccccc2[N+](=O)[O-])o1	-13%	
Cc1ccc(C=O)c([B-](F)(F)F)c1	-6.9%	
CCc1nc2c(=O)[nH]cnc2o1	10%	
CCN1CCN(CCNC(=O)c2ccc3c(c2)NC(=O)/C(=C\c2cccc(Cl)c2)S3)CC1	-6.54%	
Cc1cc(OCc2ccc(C(=O)Nc3ccc(C(=O)O)cc3)o2)ccc1Cl		11.6 µM (active)
CCOC1=C2[C@@H](CN(S(=O)(=O)c3ccc(C)cc3)[C@H]2c2ccccc2F)[C@H]2C(=O)N(Cc3ccccc3)C(=O)[C@H]2C1	-0.579%	
CCCNC(=O)C1(C)CCCN(Cc2cccc(C(F)(F)F)c2)C1 (centres undefined)	6.04%	
COc1ccc(-c2nc3cnccn3c2NC2CCCCC2)cc1-c1cccc(Cl)c1		18.4 µM (active)
COc1ccc(C(=O)NCC[N+](C)(C)C)cc1	21.8%	
Cc1ccc(-c2ccc(CN3C(C(C)C)C(=O)N(Cc4cn(CCC5OCCCO5)nn4)CCS3(=O)=O)cc2)cc1 (centres undefined)	-0.2%	
COc1cccc(OCCOc2cccc(/C=N/n3cnnc3)c2)c1	-3.11%	

SMILES	activity, negative = less viability	Potency
COCCCNC(=O)c1ccc(-c2c(C)noc2C)c2ccoc12	4.24%	
COc1ccccc1CN1CCN(C(c2ccccc2)c2ccccc2)CC1	-20.9%	
Cc1ccc(S(=O)(=O)NN=C2CC(C)(C)CC(=O)C2(C)C)cc1	6.95%	
CC1(C(=O)NCc2ccccc2)CSCC(=O)N1CCCn1ccnc1 (centres undefined)	13.7%	
CC(=O)c1ccc(OCC(=O)N(C)C2CCS(=O)(=O)C2)cc1 (centres undefined)	14.7%	
CCOC(=O)C1(C)CCCN(C(=O)c2cccc(Cl)c2)C1 (centres undefined)	8.58%	
CC1(Oc2ccc(Cl)cc2)CCN(Cc2csc3ccccc23)C1 (centres undefined)	10.5%	
CC(=O)c1ccc(Nc2nc(C(N)c3ccccc3Cl)cs2)cc1 (centres undefined)	-21.8%	
NC(c1ccccc1)c1csc(NC(=O)Nc2cccc(C(F)(F)F)c2)n1 (centres undefined)		18.4 µM (active)
Cc1cc2c3ccccc3[nH]c(=O)n2n1	15.6%	
OC[C@@H]1CN(Cc2cccs2)C[C@H](n2cnc3c(NC4CCCC4)ncnc32)O1	9.57%	
N#Cc1cccc(NC(=O)c2cc(C3CCCCN3C(=O)CCc3ccccc3)on2)c1 (centres undefined)	-5.5%	
CCc1ccc(OCC2c3cc(OC)c(OC)cc3CCN2C(C)=O)cc1 (centres undefined)		16.4 µM (active)
CCCc1c(C)nc2scc(-c3ccc(Cl)cc3)n2c1=O	-1.68%	
COc1ccc(CCn2c3c(c(=O)[nH]c2=S)CN(C(C)C)CN3)cc1OC	2.34%	
Cc1nnc(OCC(=O)NCCC2=CCCCC2)c2ccccc12	17.4%	
COCCNc1ncnc2c1ncn2[C@H]1CN(CCN2CCOCC2)C[C@@H](CO)O1	22.6%	
COCC(C)NC(=O)COc1nncc2ccccc12 (centres undefined)	-1.79%	
Brc1ccc2nc(-c3ccccc3)c(Cc3ccccc3)n2c1	17.3%	
CC(NC(=O)c1ccccc1F)c1cccc2ccccc12 (centres undefined)	-0.858%	

SMILES	activity, negative = less viability	Potency
COc1ccccc1NC(=O)[C@H](COCc1ccccc1)NC(=O)OC(C)(C)C	6.66%	
CCNC(=O)C1(C)CCCN(C(=O)c2c(C)noc2C)C1 (centres undefined)	17.7%	
COC(=O)c1ccc2nc(C3CCCCC3)c(Cc3cccc(F)c3)n2c1	-0.226%	
CNc1cnc(-c2cc(OC)c(OC)c(OC)c2)cn1	-2.35%	
CCN(/N=C/c1ccccc1)c1cc(=O)n(C)c(=O)[nH]1	12.6%	
CCN1CCN(CC(=O)Nc2sc3c(c2C#N)CCC3)CC1	11.3%	
Cc1ccc(Cl)cc1-c1ccc(/C=N/n2cnnc2)o1	-2.27%	
Cc1cc(C)cc(OCC(=O)NCc2cc(C)nc3ccccc23)c1	-3.23%	
Cc1cccc(-n2ncc3c(=O)[nH]c(SCC(=O)Nc4cc(C)on4)nc32)c1	9.3%	
CC(=O)c1ccccc1NC(=O)COC(=O)C1COc2ccccc2O1 (centres undefined)	1.1%	
COc1ccc(CC2c3cc(OC)c(OC)cc3CC[N+]2(C)CCC(=O)OCCCCCOC(=O)CC[N+]2(C)CCc3cc(OC)c(OC)cc3C2Cc2ccc(OC)c(OC)c2)cc1OC (centres undefined)		18.4 µM (active)
CN(C)CCNC(=O)c1ccc(Cl)c2cc3ccccc3nc12		20.6 µM (active)
COC(=O)Cn1cc(/C=C/[N+](=O)[O-])c2ccccc21		18.4 µM (active)
Cc1cccc(-n2ncc(Cl)c(Cl)c2=O)c1		5.8 µM (active)
O=S1(=O)CC(N2CCN(Cc3ccccc3F)CC2)CN1Cc1cn(Cc2cccc(C(F)(F)F)c2)nn1 (centres undefined)	-1.84%	
O=C(COC(=O)c1ccccc1C(=O)N1CCN(c2ccccc2)CC1)NCc1ccccc1	11.1%	
O=C(C(=O)N1CCN(c2ccccc2)CC1)c1ccc2c(c1)OCO2	15.8%	
CN1OC[C@@H]2CN[C@H](c3ccc(-c4ccccc4)cc3)C[C@@H]21	-11.5%	
CCCCCCn1c(=O)n2n(c1=O)C[C@]1(OC(=O)NCc3ccc(OC)c(OC)c3)CN(S(=O)(=O)c3ccc(C)cc3)C[C@]1(O)C2	-13.8%	
